According to PubChem BioAssay:
Active and inactive are the calls of the source.

Legend:
[1] = test system: Plasmodium falciparum Sir2 (PF13_0152, Sir2A); experiment: Plasmodium falciparum Sir2A binding compounds – biochemical, small-molecule microarray, 635 nm fluorescence, primary screen (AID 1098); conditions: fluorescence 635 nm, higher = more signal;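 also: score merges spot fluorescence intensity with its signal-to-noise ratio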
[2] = probe aDKK1 binding to arrayed compounds – biochemical, biotinylated probe, 635/667 nm fluorescence, primary screen (AID 1099); conditions: small-molecule microarray, higher = more signal;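 also: score merges 667nm spot fluorescence with signal to noise across triplicate slides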
[3] = probe aCHRDL2 binding to arrayed compounds – biochemical, biotinylated probe, 635/667 nm fluorescence, primary screen (AID 1100); conditions: small-molecule microarray, higher = more signal
[4] = change in splice reporter luminescence, either direction, cell-based, HEK293, spliceosome inhibition project, primary screen (AID 1101); conditions: HEK293 splicing luciferase reporter, 24 h, higher = more signal, called active from +8 up or from −8 down;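 also: HEK293 cells carrying a splicing-competent luciferase reporter gene; test concentration not given here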
[5] = molecular target: Fibroblast growth factor 10 (Homo sapiens) (UniProt O15520); experiment: compounds binding fibroblast growth factor 10 – biochemical, small-molecule microarray, 635 nm fluorescence, primary screen (AID 1102); conditions: FGF10 binding, fluorescence 635 nm, higher = more signal
Fibroblast growth factor 10 (Homo sapiens), sequence (O15520 whole entry, looked up): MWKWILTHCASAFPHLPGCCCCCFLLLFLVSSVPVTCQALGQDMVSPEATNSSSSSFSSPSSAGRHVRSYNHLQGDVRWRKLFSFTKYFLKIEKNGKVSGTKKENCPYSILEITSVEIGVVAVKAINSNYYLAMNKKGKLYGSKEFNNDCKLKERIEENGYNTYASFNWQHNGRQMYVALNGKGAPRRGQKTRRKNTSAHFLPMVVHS

[6] = test system: glycogen synthase kinase-3 (GSK3A per assay name; protocol says GSK3B); experiment: compounds binding glycogen synthase kinase-3 – biochemical, small-molecule microarray, 635 nm fluorescence, GSK3A, primary screen (AID 1103); conditions: fluorescence 635 nm, higher = more signal; also: the record names both GSK3A and GSK3B
[7] = molecular target: Epidermal growth factor receptor (Homo sapiens) (UniProt P00533); experiment: compounds binding epidermal growth factor receptor – biochemical, small-molecule microarray, 635 nm fluorescence, primary screen (AID 1104); conditions: EGFR binding, higher = more signal;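 also: score merges 667 nm emission intensity with spot signal to noise over triplicate slides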
Epidermal growth factor receptor (Homo sapiens), sequence (P00533 whole entry, looked up): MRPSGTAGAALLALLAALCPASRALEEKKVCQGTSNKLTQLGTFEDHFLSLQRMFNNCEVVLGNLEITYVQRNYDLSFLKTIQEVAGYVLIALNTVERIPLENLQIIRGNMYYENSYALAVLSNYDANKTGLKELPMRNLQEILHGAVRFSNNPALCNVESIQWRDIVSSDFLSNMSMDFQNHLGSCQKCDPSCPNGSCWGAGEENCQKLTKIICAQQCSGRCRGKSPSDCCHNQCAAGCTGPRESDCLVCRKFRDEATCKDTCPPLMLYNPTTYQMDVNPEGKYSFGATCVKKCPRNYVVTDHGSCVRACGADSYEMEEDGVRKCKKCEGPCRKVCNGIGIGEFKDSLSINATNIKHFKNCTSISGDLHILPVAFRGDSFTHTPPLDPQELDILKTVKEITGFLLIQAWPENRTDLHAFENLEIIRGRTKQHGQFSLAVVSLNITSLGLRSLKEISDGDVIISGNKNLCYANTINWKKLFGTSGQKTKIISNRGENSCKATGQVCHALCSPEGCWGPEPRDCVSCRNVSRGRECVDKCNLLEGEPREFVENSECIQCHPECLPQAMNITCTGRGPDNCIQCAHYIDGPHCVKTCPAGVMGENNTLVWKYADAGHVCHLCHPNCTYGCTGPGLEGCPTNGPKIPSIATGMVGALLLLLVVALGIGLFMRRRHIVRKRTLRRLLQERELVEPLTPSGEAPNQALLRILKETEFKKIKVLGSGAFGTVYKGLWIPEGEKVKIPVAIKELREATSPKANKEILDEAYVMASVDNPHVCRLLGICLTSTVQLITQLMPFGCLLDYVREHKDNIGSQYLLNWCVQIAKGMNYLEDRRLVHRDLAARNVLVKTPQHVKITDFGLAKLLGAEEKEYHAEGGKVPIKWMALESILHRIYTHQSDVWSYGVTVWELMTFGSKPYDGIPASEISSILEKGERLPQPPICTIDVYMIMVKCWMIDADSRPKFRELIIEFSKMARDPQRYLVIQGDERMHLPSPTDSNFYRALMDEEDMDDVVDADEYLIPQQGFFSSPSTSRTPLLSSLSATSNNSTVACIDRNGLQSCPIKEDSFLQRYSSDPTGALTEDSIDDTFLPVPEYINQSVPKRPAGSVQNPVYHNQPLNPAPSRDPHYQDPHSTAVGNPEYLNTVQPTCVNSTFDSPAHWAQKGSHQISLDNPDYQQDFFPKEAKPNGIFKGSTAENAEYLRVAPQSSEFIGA

[8] = molecular target: Follistatin-related protein 3 (Homo sapiens) (UniProt O95633); experiment: compounds binding follistatin-related protein 3 – biochemical, small-molecule microarray, 635 nm fluorescence, primary screen (AID 1105); conditions: FSTL3 binding, higher = more signal;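 also: score merges emission near 667 nm and signal to noise per printed spot across three slides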
Follistatin-related protein 3 (Homo sapiens), sequence (O95633 whole entry, looked up): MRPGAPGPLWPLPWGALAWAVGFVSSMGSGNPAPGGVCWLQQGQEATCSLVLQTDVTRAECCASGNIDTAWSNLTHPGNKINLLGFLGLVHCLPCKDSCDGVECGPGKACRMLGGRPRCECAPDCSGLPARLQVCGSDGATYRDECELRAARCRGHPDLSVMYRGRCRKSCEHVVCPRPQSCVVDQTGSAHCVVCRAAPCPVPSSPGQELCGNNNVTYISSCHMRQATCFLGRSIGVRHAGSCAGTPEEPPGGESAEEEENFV

[9] = molecular target: Dickkopf-related protein 1 (Homo sapiens) (UniProt O94907); experiment: small molecules binding DKK1 protein – biochemical, small-molecule microarray, 635 nm fluorescence scan, primary screen (AID 1106); conditions: higher = more signal;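 also: score merges emission near 667 nm with signal to noise over three replicate slides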
Dickkopf-related protein 1 (Homo sapiens), sequence (O94907 whole entry, looked up): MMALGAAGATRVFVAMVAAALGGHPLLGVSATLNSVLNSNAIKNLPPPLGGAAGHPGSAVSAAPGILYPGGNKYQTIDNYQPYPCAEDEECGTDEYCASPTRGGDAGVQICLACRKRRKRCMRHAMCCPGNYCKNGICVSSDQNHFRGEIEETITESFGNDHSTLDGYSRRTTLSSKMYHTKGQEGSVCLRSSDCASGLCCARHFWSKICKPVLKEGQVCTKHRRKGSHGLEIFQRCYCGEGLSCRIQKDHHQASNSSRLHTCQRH

[10] = test system: Inhibin beta A chain (activin A); experiment: small molecules binding activin A – biochemical, small-molecule microarray, 635 nm fluorescence scan, primary screen (AID 1107); conditions: INHBA, higher = more signal;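 also: mouse activin A protein probed at 4.33 µg/mL on printed slides; score merges bound-protein fluorescence near 667 nm with spot signal-to-noise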
[11] = test system: Human papillomavirus type 1a protein E7 (residues 44-93); experiment: small molecules binding HPV E7 44-93 – biochemical, small-molecule microarray, residues 44-93, 635 nm fluorescence, primary screen (AID 1108); conditions: fluorescence 635 nm, higher = more signal;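 also: E7 fragment applied at 1 µg/mL in TBST for 1 h at 4 C; score combines spot fluorescence with its signal to noise ratio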
[12] = hepatitis C replication reporter changes, two-sided – Huh7 cells, luciferase reporter, HCV replication inhibitor project, primary screen (AID 1109); conditions: Huh7 HCV replicon luciferase reporter, 48 h; higher = more signal;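 also: huh7 hepatoma cells harbouring a luciferase neomycin HCV replicon reporter; luciferase luminescence as measure of HCV replicon replication; test concentration not given here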
[13] = molecular target: Left-right determination factor 2 (Homo sapiens) (UniProt O00292); experiment: small molecules binding LEFTY2 protein – biochemical, small-molecule microarray, 635 nm fluorescence scan, primary screen (AID 1110); conditions: higher = more signal
Left-right determination factor 2 (Homo sapiens), sequence (O00292 whole entry, looked up): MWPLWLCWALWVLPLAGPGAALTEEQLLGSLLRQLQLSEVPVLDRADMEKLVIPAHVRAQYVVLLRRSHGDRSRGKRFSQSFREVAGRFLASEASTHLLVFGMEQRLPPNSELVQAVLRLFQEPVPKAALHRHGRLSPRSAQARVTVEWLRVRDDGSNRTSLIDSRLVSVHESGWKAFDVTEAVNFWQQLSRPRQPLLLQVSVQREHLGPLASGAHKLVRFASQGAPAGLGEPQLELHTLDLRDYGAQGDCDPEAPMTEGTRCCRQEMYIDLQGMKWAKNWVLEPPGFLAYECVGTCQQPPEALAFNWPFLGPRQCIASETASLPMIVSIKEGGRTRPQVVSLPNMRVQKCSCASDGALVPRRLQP

[14] = molecular target: Calmodulin-1 (Homo sapiens) (UniProt P0DP23); experiment: small molecules binding calmodulin-1 with EGTA – biochemical, small-molecule microarray, Cy5-labelled CALM1, profiling panel (AID 1111); conditions: Cy5-CALM1 binding fluorescence, higher = more signal;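 also: labelled calmodulin applied in Tris saline Tween buffer holding calcium plus EGTA and DTT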
[15] = molecular target: Calmodulin-1 (Homo sapiens) (UniProt P0DP23); experiment: small molecules binding Ca-loaded calmodulin-1 – biochemical, small-molecule microarray, Cy5-labelled CALM1, plus calcium, artefact control for SMM control-protein annotation, profiling panel (AID 1112); conditions: Cy5-CALM1 binding fluorescence, higher = more signal;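 also: score merges spot fluorescence with signal to noise from triplicate slides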
[16] = probe aWnt5a binding to arrayed compounds – biochemical, biotinylated probe, 635/667 nm fluorescence, primary screen (AID 1113); conditions: small-molecule microarray, higher = more signal;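 also: score merges 667 nm fluorescence intensity with signal-to-noise per printed feature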
[17] = probe aShh binding to arrayed compounds – biochemical, biotinylated probe, 635/667 nm fluorescence, primary screen (AID 1114); conditions: small-molecule microarray, higher = more signal;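 also: probe is biotin-labelled aShh protein from a stem cell growth factor screen; measures binding of labelled protein to compounds printed on the slide; score merges feature fluorescence at 667 nm with signal-to-noise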
[18] = probe aNog binding to arrayed compounds – biochemical, biotinylated probe, 635/667 nm fluorescence, primary screen (AID 1115); conditions: small-molecule microarray, higher = more signal;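 also: probe is biotinylated aNog protein used at 0.15 µg/mL for 1 h at 4 C; z-score combines 667 nm fluorescence of each spot with its signal to noise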
[19] = molecular target: Torsin-1A-interacting protein 1 (Homo sapiens) (UniProt Q5JTV8); experiment: compound microarray binding of lysate hLAP1 – cell lysate, small-molecule microarray, COS7 lysate, 635/667 nm fluorescence, primary screen (AID 1116); conditions: 635 nm fluorescence, higher = more signal
Torsin-1A-interacting protein 1 (Homo sapiens), sequence (Q5JTV8 whole entry, looked up): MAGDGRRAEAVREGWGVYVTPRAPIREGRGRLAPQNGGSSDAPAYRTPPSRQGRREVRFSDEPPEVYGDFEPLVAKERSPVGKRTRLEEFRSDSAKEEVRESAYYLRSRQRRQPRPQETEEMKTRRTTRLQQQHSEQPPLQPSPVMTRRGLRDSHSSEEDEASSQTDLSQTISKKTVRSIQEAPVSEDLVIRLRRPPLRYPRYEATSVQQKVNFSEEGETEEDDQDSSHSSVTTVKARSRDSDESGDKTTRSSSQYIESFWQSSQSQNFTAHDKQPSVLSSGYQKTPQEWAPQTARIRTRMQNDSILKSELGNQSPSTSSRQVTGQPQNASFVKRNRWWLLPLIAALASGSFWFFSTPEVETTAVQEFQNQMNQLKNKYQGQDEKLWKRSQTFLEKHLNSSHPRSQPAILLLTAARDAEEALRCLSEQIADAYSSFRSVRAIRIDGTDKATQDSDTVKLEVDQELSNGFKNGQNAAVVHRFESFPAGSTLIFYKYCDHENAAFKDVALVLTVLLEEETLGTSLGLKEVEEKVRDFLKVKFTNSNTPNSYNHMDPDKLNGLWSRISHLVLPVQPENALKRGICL

[20] = molecular target: Alpha-bungarotoxin (Bungarus multicinctus) (UniProt P60615); experiment: compounds binding labelled alpha-BTX control protein – biochemical, small-molecule microarray, Alexa647 label, 635/667 nm fluorescence, artefact control for SMM control protein annotation, profiling panel (AID 1117); conditions: alpha-BTX-A647 binding fluorescence, higher = more signal
Alpha-bungarotoxin (Bungarus multicinctus), sequence (P60615 whole entry, looked up): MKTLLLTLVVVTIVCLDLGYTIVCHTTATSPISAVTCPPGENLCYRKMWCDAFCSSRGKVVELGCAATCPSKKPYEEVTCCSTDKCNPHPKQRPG

Structure (SMILES) | composite z-score [1] | composite z-score [2] | composite z-score [3] | z-score [4] | composite z-score [5] | composite z-score [6] | composite z-score [7] | composite z-score [8] | composite z-score [9] | composite z-score [10] | composite z-score [11] | z-score [12] | composite z-score [13] | composite z-score [14] | composite z-score [15] | composite z-score [16] | composite z-score [17] | composite z-score [18] | composite z-score [19] | composite z-score [20]
CN1C(=O)C2C=CC(C(O)Cc3ccccc3)N(Nc3ccccc3)C2C1=O (stereo not given) | 0.36 | 0.645 | 0.898 | -0.00929 (inactive) | 0.235 | -0.442 | -0.389 | -0.0978 | -0.549 | 0.437 | 0.343 | -0.12 | -0.244 | 1.08 | 0.85 | -0.0738 | -0.153 | 0.338 | 0.439 | 0.428
O=C1OCCC/C=C\[C@H]2OC34C=CCN(Cn5nnc6ccccc65)C(=O)[C@H]3N(CCCCCCO)C(=O)[C@@H]4C12 (stereo not given in full) | 1.53 | -0.234 | 0.489 | -1.57 (inactive) | -1.41 | -0.662 | -0.636 | -0.321 | -0.774 | 1.12 | -0.311 | -0.625 | -1.17 | -0.824 | -0.317 | -0.18 | -0.0035 | 0.599 | -0.401 | -0.716
C=CC[C@@]1(C(=O)NCc2ccccc2)N=C(c2ccc(OCCCO)cc2)O[C@@H]1c1ccccc1N=[N+]=[N-] | 0.888 | 0.925 | 1.02 | -1.35 (inactive) | 1.22 | -0.119 | -0.104 | 0.751 | -0.295 | 0.817 | 1.25 | -0.874 | -0.258 | 1.17 | 0.399 | 0.0839 | 0.171 | 1.74 | 1.44 | 1.82
CCCCCCC#C[Si](O[C@H](c1ccccc1)c1cn([C@H](CO)Cc2ccccc2)nn1)(C(C)C)C(C)C | 0.984 | -0.35 | -0.101 | -0.77 (inactive) | 0.629 | 0.166 | -0.525 | -0.25 | -0.15 | -0.33 | 0.205 | -0.462 | -0.154 | -0.27 | 0.105 | -0.096 | 0.298 | -0.443 | 0.8 | -0.218
COCCn1c(C(=O)N2CCCC2)cc2c1C[C@H]1CN(C(=O)c3ccccc3)[C@@](Cc3ccc(F)cc3)(C(=O)OC)[C@@H]21 | 1.17 | 0.418 | 0.43 | -0.604 (inactive) | -0.149 | 1.31 | 0.291 | 0.664 | 0.131 | 0.593 | 1.43 | -1.42 | -0.0638 | 2.41 | 0.954 | 0.402 | 0.636 | -0.489 | 2.88 | 0.476
COc1ccc([Si](C)(C)[C@H]2[C@H](CCn3cc([C@H](O)c4ccccc4)nn3)O[C@@]3(C(=O)N(Cc4cccc(N5CCOC5=O)c4)c4ccccc43)[C@@H]2C)cc1 | 0.463 | 0.0739 | -0.313 | 0.36 (inactive) | 0.339 | 0.709 | 0.334 | 0.769 | 0.913 | 0.464 | 0.96 | -2.36 | 0.481 | 0.0776 | -0.182 | 0.0094 | -0.349 | -0.0612 | 0.0061 | 0.353
COC(=O)[C@@]1(Cc2ccc(OC)cc2)[C@H]2c3cc(C(=O)N4CCCC4)n(Cc4ccsc4Br)c3C[C@H]2CN1C(=O)c1ccccc1 | 0.824 | 0.597 | 1.08 | 2.42 (inactive) | -0.125 | 0.386 | -0.248 | -0.246 | -0.752 | 0.741 | 1.27 | -3.66 | -0.857 | 1.1 | 0.696 | -0.0944 | -0.237 | 1.48 | 0.254 | 0.218
C=CCC(OC(C)=O)[C@@H]1[C@@H](N(Cc2ccc(-c3cccc(C(F)(F)F)c3)o2)C(=O)c2ccc(-c3ccccc3)cc2)c2cc(OCCCO)ccc2N1C(=O)c1ccc(-c2ccccc2)cc1 (stereo not given in full) | -0.285 | 0.31 | 0.543 | 0.196 (inactive) | 0.269 | -0.754 | -0.327 | 0.104 | -0.0545 | 1.32 | -0.165 | -0.614 | -0.15 | -0.104 | 1.35 | 0.0214 | 0.275 | 0.26 | -0.228 | 0.288
C=CCN1C(=O)[C@]2(O[C@H](CCO)[C@@H]([Si](C)(C)c3ccc(OC)cc3)[C@@H]2C)c2cc(N3C(=O)c4cccc5cccc3c45)ccc21 | 1.18 | 0.0458 | 0.151 | -2.45 (inactive) | 0.446 | 0.398 | -0.0841 | 0.286 | -0.255 | 0.552 | 1.17 | -5.11 | 0.164 | 0.719 | 0.124 | -0.159 | 0.0639 | -0.338 | 0.374 | 0.3
CN(C)CCCCCCNC(=O)[C@@H]1C[C@@H]2C(=O)N[C@@H](CCCCN)C(=O)N2[C@@H]1c1cccc(OCCO)c1 | 1.96 | 2.69 | 1.65 | -1.56 (inactive) | 1.59 | 1.47 | 1.11 | 1.66 | 2.13 | 1.55 | 1.49 | -0.0282 | 1.34 | 2.8 | 1.34 | 1.07 | 1.7 | 3.42 | 4.77 | 2
C[N+](C)(C)CCCCNC(=O)[C@H]1C[C@H]2C(=O)N[C@@H](Cc3ccccc3)C(=O)N2[C@H]1c1ccc(O)cc1 | 0.137 | -0.0123 | -0.0505 | 0.0946 (inactive) | 0.612 | 0.0215 | 0.231 | 0.953 | 1.22 | 0.859 | -0.0021 | -0.72 | 0.686 | -0.494 | 0.565 | -0.0944 | 0.442 | 0.0209 | 0.427 | 1.56
